According to PMC7862700, “An all-to-all approach to the identification of sequence-specific readers for epigenetic DNA modifications on cytosine”:

Tests used:
Experiment in all cases: DAPPL (digital affinity profiling via proximity ligation, sequencing); 10 mM Tris-HCl pH 7.5, 50 mM NaCl, 1 mM DTT, 4% glycerol, room temperature, 30 min; GST-TFs on glutathione beads, 16-mer random dsDNA library, 0.1% formaldehyde crosslink after washing; high values mean tight binding
FLI1 = target: T1, FLI1 (Homo sapiens, UniProt Q01543 1-452); settings: protein: recombinant; tags: N-terminal GST; dsDNA, one strand shown
T1 sequence: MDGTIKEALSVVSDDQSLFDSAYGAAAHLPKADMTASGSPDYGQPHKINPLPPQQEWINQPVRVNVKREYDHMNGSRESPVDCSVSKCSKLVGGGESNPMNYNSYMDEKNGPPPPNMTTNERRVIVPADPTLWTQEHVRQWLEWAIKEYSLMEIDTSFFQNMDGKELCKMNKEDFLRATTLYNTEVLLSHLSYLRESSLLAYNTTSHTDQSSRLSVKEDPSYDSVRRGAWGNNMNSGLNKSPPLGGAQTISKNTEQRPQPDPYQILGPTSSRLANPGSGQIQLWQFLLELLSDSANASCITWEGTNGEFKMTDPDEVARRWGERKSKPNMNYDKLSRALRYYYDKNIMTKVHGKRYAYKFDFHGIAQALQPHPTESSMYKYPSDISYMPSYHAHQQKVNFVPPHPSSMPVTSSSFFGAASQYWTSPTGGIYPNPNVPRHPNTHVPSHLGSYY
In short: (§1)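 GST fusions of human transcription factors were expressed in yeast and captured with glutathione beads. Once given DNA barcodes and pooled alongside a tag-only sample, they were incubated for 30 min at room temperature with 200 nmole of a random double-stranded 16-mer DNA library in Tris/NaCl/DTT/glycerol buffer, then washed, crosslinked (0.1% formaldehyde), proximity-ligated, PCR-amplified and sequenced on an Illumina NextSeq500. The binding signal of each hexamer is its read frequency for a factor divided by its frequency for the tag-only sample.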

ELK1 = target: T2, ELK1 (Homo sapiens, UniProt P19419 1-428); settings: protein: recombinant; tags: N-terminal GST; dsDNA, one strand shown
T2 sequence: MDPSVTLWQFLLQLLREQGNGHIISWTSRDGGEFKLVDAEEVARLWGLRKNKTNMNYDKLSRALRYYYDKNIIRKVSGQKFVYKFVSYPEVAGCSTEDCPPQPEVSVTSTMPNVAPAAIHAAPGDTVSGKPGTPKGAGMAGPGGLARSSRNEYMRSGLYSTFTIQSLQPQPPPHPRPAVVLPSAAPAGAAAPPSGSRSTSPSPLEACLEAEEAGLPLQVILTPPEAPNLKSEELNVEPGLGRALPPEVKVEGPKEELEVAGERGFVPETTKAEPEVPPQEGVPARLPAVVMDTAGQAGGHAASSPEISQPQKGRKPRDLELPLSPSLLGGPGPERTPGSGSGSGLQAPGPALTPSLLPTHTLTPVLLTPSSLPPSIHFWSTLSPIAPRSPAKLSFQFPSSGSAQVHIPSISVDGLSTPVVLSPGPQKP
In short: as §1

GABPA = target: T3, GABPA (Homo sapiens, UniProt Q06546 1-454); settings: protein: recombinant; tags: N-terminal GST; dsDNA, one strand shown
T3 sequence: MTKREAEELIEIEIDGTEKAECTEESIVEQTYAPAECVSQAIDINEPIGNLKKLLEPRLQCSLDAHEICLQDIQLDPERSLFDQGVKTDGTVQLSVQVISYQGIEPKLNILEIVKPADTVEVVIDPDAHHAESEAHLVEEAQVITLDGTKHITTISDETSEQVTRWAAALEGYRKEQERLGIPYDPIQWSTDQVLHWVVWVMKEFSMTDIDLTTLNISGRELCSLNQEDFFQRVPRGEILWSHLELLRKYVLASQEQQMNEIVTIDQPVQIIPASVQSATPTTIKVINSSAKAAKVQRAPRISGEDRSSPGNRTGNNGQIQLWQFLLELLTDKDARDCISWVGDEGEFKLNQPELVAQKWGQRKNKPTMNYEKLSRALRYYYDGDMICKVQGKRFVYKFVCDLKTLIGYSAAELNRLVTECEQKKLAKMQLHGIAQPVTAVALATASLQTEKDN
In short: as §1

ERG = target: T4, ERG (Homo sapiens, UniProt P11308 1-479); settings: protein: recombinant; tags: N-terminal GST; dsDNA, one strand shown
T4 sequence: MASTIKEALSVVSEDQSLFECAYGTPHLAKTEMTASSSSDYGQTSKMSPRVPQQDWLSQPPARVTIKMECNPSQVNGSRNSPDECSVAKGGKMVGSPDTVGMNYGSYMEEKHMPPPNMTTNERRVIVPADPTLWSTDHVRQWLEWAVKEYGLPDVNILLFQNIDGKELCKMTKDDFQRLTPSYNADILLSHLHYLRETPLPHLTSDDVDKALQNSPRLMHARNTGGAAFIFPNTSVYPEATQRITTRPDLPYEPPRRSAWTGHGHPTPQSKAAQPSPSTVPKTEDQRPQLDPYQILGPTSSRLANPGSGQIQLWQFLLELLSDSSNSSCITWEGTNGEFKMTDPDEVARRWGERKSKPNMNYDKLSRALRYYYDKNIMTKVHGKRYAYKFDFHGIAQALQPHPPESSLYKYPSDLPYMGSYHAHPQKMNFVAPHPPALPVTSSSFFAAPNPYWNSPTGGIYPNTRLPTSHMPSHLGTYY
In short: as §1

ELF1 = ELF1 (Homo sapiens, UniProt P32519 1-619); settings: protein: recombinant; tags: N-terminal GST; dsDNA, one strand shown
ELF1, sequence (P32519 whole entry): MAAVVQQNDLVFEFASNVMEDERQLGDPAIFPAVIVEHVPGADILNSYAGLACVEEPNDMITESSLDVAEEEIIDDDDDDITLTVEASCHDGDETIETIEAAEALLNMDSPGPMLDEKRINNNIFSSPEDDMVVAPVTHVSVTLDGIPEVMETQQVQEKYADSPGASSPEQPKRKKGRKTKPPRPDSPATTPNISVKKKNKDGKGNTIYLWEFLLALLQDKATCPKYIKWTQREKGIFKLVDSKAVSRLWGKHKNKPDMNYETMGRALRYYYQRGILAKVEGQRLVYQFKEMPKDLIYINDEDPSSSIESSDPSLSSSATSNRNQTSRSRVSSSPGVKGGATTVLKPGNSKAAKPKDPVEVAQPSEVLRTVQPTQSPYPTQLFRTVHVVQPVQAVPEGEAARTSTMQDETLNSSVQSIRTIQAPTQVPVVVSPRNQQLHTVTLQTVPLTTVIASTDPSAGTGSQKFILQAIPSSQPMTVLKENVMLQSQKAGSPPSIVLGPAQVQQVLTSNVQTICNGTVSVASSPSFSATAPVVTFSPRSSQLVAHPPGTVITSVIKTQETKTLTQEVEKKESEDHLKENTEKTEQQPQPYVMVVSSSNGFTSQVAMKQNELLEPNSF
In short: as §1

EHF = target: T5, EHF (Homo sapiens, UniProt Q9NZC4 1-300); settings: protein: recombinant; tags: N-terminal GST; dsDNA, one strand shown
T5 sequence: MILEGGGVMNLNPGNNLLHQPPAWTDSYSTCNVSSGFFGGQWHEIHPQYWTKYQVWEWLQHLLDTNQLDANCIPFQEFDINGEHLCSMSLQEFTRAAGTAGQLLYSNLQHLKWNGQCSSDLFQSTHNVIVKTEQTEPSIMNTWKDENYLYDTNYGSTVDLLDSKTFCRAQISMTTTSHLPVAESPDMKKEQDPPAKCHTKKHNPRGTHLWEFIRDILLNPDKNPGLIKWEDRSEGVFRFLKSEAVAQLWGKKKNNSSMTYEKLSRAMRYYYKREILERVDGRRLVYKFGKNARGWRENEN
In short: as §1

SPI1 = SPI1 (Homo sapiens, UniProt P17947 1-270); settings: protein: recombinant; tags: N-terminal GST; dsDNA, one strand shown
In short: as §1

SPIB = SPIB (Homo sapiens, UniProt Q01892 1-262); settings: protein: recombinant; tags: N-terminal GST; dsDNA, one strand shown
SPIB, sequence (Q01892 whole entry): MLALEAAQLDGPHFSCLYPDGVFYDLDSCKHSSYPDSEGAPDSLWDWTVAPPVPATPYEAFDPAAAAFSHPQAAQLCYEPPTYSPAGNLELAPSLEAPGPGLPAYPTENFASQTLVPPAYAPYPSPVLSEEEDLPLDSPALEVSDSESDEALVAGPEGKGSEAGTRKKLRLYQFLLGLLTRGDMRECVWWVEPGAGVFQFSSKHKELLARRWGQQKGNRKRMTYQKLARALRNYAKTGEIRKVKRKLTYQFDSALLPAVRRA
In short: as §1

ELK3 = target: T6, ELK3 (Homo sapiens, UniProt P41970 1-407); settings: protein: recombinant; tags: N-terminal GST; dsDNA, one strand shown
T6 sequence: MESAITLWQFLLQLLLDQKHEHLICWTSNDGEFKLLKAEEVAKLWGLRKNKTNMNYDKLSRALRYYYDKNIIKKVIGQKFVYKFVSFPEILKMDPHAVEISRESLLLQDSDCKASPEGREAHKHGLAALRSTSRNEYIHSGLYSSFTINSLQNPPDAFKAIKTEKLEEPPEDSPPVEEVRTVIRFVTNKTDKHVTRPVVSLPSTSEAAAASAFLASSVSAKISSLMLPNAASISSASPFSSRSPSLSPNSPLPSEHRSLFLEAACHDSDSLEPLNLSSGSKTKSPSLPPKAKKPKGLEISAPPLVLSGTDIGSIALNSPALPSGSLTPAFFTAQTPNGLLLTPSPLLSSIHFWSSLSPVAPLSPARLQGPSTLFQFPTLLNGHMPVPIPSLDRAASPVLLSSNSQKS
In short: as §1

FEV = target: T7, FEV (Homo sapiens, UniProt Q99581 1-238); settings: protein: recombinant; tags: N-terminal GST; dsDNA, one strand shown
T7 sequence: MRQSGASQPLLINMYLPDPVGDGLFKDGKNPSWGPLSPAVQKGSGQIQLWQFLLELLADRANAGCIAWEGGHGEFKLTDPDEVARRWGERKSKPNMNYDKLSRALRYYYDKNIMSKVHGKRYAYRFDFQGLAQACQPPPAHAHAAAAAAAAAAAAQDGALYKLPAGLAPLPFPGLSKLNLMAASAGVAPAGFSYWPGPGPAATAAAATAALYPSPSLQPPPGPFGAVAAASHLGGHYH
In short: as §1

ETV5 = ETV5 (Homo sapiens, UniProt P41161 1-510); settings: protein: recombinant; tags: N-terminal GST; dsDNA, one strand shown
ETV5, sequence (P41161 whole entry): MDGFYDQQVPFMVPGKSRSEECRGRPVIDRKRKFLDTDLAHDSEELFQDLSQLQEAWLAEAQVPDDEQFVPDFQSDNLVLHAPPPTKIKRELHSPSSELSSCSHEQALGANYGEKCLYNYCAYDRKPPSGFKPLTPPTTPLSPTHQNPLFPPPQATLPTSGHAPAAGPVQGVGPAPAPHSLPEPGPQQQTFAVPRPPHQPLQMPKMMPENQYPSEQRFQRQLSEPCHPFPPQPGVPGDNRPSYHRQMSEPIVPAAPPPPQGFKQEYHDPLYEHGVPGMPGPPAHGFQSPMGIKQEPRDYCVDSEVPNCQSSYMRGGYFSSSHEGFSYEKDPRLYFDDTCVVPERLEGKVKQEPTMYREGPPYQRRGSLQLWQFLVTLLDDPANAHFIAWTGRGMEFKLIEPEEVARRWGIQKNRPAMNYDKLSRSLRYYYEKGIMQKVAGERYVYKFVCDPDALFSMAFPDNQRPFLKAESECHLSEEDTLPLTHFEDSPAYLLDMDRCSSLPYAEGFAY
In short: as §1

HSF1 = HSF1 (Homo sapiens, UniProt Q00613 1-529); settings: protein: recombinant; tags: N-terminal GST; chain copies: 3; dsDNA, one strand shown
HSF1, sequence (Q00613 whole entry): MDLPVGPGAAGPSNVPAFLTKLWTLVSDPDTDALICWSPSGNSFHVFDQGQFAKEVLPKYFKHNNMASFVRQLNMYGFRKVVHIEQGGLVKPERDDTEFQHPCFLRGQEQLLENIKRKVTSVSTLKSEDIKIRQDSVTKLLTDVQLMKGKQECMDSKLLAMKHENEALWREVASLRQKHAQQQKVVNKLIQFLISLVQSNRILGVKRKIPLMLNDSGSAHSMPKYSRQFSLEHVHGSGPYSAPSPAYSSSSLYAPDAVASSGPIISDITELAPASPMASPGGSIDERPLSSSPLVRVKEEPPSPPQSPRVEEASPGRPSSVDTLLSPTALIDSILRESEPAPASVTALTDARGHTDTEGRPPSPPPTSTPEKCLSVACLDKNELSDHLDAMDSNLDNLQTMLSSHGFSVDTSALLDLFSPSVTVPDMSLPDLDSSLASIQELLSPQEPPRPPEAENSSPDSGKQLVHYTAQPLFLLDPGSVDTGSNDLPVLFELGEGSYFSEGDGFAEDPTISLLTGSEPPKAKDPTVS
In short: as §1

SPIC = target: T8, SPIC (Homo sapiens, UniProt Q8N5J4 1-248); settings: protein: recombinant; tags: N-terminal GST; dsDNA, one strand shown
T8 sequence: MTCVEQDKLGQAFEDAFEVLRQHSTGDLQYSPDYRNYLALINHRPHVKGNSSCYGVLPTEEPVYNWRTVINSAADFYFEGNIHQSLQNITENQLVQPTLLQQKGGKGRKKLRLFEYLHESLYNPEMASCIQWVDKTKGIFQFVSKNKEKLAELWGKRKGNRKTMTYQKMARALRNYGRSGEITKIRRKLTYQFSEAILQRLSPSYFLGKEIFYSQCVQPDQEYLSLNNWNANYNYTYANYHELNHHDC
In short: as §1

ELF4 = ELF4 (Homo sapiens, UniProt Q99607 1-663); settings: protein: recombinant; tags: N-terminal GST; dsDNA, one strand shown
ELF4, sequence (Q99607 whole entry): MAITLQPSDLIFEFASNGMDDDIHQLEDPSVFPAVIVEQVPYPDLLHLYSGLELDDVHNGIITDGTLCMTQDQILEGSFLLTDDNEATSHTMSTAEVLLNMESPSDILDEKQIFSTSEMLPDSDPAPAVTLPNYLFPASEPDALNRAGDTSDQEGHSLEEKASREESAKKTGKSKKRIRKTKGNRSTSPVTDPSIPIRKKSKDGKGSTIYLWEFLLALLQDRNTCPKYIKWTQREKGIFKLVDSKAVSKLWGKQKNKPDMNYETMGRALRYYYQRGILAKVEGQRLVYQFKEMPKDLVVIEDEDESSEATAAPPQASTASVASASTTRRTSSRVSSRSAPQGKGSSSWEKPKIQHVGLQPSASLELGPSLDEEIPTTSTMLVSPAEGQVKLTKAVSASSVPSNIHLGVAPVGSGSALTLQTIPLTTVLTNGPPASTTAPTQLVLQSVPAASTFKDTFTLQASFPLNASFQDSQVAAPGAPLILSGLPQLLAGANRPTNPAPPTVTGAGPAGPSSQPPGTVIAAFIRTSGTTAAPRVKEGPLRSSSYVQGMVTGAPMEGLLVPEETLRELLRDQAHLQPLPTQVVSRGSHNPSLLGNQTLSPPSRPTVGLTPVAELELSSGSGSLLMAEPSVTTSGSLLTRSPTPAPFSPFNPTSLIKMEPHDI
In short: as §1

ELK4 = target: T9, ELK4 (Homo sapiens, UniProt P28324-2 1-405); settings: protein: recombinant; tags: N-terminal GST; dsDNA, one strand shown
T9 sequence: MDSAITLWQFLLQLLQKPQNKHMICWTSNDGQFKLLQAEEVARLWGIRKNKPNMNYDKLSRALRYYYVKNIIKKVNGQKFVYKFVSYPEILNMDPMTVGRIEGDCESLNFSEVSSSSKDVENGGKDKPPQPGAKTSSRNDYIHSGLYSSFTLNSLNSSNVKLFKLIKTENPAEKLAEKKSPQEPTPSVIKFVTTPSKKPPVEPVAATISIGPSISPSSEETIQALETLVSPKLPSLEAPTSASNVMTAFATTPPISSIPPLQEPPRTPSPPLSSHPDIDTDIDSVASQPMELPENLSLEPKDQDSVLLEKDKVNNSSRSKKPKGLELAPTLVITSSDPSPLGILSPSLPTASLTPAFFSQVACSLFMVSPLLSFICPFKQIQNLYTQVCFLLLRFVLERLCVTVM
In short: as §1

ETV2 = target: T10, ETV2 (Homo sapiens, UniProt O00321 1-342); settings: protein: recombinant; tags: N-terminal GST; dsDNA, one strand shown
T10 sequence: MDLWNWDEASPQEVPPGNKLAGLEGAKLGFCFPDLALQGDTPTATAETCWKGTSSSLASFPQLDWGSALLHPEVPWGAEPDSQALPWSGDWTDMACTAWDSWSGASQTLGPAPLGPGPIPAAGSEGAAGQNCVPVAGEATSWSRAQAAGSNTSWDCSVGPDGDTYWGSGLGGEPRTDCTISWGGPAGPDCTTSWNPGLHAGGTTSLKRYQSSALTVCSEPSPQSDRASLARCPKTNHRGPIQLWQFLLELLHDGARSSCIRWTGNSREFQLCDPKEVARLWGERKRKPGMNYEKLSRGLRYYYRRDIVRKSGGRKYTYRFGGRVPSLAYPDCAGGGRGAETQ
In short: as §1

ELF3 = target: T11, ELF3 (Homo sapiens, UniProt P78545 1-371); settings: protein: recombinant; tags: N-terminal GST; dsDNA, one strand shown
T11 sequence: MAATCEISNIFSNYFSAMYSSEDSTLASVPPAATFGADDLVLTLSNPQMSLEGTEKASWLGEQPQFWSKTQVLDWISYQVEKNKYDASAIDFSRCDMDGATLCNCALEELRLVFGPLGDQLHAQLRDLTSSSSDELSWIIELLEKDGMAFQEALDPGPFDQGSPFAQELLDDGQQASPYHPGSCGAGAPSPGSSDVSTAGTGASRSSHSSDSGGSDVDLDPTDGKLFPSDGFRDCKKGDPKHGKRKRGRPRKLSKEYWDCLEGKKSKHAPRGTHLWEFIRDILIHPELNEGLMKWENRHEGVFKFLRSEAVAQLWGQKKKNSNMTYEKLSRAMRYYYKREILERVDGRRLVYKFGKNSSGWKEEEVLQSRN
In short: as §1

CRX = CRX (Homo sapiens, UniProt O43186 1-299); settings: protein: recombinant; tags: N-terminal GST; dsDNA, one strand shown
CRX, sequence (O43186 whole entry): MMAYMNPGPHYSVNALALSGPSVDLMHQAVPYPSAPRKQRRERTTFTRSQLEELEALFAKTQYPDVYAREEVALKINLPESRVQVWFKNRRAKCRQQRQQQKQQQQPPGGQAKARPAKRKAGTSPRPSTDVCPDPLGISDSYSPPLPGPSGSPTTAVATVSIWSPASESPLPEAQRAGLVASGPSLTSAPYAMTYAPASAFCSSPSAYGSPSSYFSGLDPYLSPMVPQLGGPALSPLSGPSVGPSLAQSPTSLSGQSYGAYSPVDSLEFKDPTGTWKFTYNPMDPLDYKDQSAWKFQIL
In short: as §1

ETV1 = ETV1 (Homo sapiens, UniProt P50549 1-477); settings: protein: recombinant; tags: N-terminal GST; dsDNA, one strand shown
ETV1, sequence (P50549 whole entry): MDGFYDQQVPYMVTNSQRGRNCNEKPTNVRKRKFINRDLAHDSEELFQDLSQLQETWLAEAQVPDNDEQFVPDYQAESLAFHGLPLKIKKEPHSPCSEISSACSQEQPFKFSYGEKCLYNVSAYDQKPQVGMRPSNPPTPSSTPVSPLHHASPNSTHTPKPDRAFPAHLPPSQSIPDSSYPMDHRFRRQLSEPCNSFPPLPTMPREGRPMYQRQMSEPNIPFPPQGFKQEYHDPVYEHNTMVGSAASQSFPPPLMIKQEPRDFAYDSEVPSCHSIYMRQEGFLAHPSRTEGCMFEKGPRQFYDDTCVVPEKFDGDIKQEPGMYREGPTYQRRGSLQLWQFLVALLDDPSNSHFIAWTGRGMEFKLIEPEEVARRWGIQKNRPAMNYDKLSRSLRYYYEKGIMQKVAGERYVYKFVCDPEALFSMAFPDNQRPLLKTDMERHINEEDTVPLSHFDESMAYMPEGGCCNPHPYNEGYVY
In short: as §1

CCTCCG was tested, and the binding signal (FLI1) was 1.18 fold enrichment (6-mer frequency, TF over GST control), the binding signal (ELK1) was 1.55 fold enrichment (6-mer frequency, TF over GST control) and the binding signal (GABPA) was 1.41 fold enrichment (6-mer frequency, TF over GST control). The binding signal (ERG) was 1.35 fold enrichment (6-mer frequency, TF over GST control), the binding signal (ELF1) was 1.32 fold enrichment (6-mer frequency, TF over GST control) and the binding signal (EHF) was 1.24 fold enrichment (6-mer frequency, TF over GST control). The binding signal (SPI1) was 1.41 fold enrichment (6-mer frequency, TF over GST control), the binding signal (SPIB) was 1.48 fold enrichment (6-mer frequency, TF over GST control) and the binding signal (ELK3) was 1.38 fold enrichment (6-mer frequency, TF over GST control). The binding signal (FEV) was 1.45 fold enrichment (6-mer frequency, TF over GST control), the binding signal (ETV5) was 1.34 fold enrichment (6-mer frequency, TF over GST control) and the binding signal (HSF1) was 1.01 fold enrichment (6-mer frequency, TF over GST control). For the same sequence, the binding signal (SPIC) was 1.62 fold enrichment (6-mer frequency, TF over GST control), the binding signal (ELF4) was 1.38 fold enrichment (6-mer frequency, TF over GST control) and the binding signal (ELK4) was 1.36 fold enrichment (6-mer frequency, TF over GST control). The binding signal (ETV2) was 1.33 fold enrichment (6-mer frequency, TF over GST control), the binding signal (ELF3) was 1.32 fold enrichment (6-mer frequency, TF over GST control) and the binding signal (CRX) was 1.07 fold enrichment (6-mer frequency, TF over GST control). The binding signal (ETV1) was 1.4 fold enrichment (6-mer frequency, TF over GST control).
